# In the library only some 7.3% were active in any assay of this set; here they are far more common.
# FLuc modulator: qHTS profiling assay for firefly luciferase inhibitor/activator using purifed enzyme and Km concentrations of substrates (counterscreen for miR-21 project) | purified FLuc, Km substrates, luminescence inhibition | Potency, µM (titrated, usually from 57.5 µM), for inactives: at the highest dose activity change, negative = inhibition, actives largely listed as inhibitors | AID 588342, 2011 | 6.9% of 360,000 active;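 also: plate controls were vehicle for no effect and reference inhibitor for full effect; nearly all actives have a fitted effect of over 55% in size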
# Target sequence (P08659 whole entry, looked up): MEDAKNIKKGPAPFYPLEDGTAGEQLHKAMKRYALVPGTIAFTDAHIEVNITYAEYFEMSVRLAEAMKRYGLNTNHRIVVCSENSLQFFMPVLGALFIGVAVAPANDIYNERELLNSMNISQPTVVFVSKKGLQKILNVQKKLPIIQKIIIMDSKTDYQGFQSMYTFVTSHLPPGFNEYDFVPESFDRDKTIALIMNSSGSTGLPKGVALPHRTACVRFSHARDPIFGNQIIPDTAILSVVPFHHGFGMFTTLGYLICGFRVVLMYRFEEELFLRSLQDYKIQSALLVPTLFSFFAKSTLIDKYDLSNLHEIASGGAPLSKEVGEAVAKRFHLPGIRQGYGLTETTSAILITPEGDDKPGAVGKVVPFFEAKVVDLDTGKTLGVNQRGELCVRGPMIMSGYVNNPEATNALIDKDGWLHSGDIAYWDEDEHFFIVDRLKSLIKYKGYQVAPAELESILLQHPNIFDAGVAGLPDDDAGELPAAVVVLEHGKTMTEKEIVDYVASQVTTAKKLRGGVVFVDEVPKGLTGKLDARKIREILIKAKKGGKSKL
#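 Purified P. pyralis luciferase, 10 nM final, with Km-level 10 uM D-luciferin and 10 uM ATP in 50 mM Tris acetate pH 7.5, 10 mM Mg acetate, 0.01% Tween-20, 0.05% BSA; 6-point qHTS titration about 60 µM downward; luminescence read.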
# ELG1 genotoxic: qHTS screen for small molecules that induce genotoxicity in human embryonic kidney (HEK293T) cells expressing luciferase-tagged ELG1 | HEK293T ELG1-luciferase reporter, luminescence, 16 h | Potency, µM (series often up to 46 µM), for the others: at the highest dose activity change, positive = activation, usual class: activators | 1.3% of 330,000 active | AID 504466, 2011; also: % of control where 0% means no effect; nearly all actives have a fitted effect of over 60% in size
#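 Step 1: seed 2,000 HEK293T ELG1-luciferase cells per well. Step 2: add compound or DMSO, incubate 16 hr at 37 °C. Step 3: ONE-Glo, 30 min at room temperature, read luminescence.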
# SMN2 splice enh: qHTS Assay for Enhancers of SMN2 Splice Variant Expression | 2.8% of 210,000 active | Potency, µM (highest dose often 46.1 µM), without a hit: top-dose activity change, positive = activation, most hits filed as activators | HEK293 SMN2-luciferase splicing reporter, luminescence, 30-36 h; also: % of control where 0% means no effect; nearly all actives have a fitted effect of over 55% in size
#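 qHTS luciferase splicing reporter: luminescence rises when SMN2 exon 7 is included in transfected HEK293 cells. Compound exposure lasted 30-36 h at 37C, with 4.5 mM final sodium butyrate as control, followed by a ONE-Glo read.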
# p53 reactivator: qHTS assay for re-activators of p53 using a Luc reporter | H1299 p53-A138V BP100-luciferase reporter, luminescence, 24 h | 0.063% of 320,000 active | Potency, µM (top dose mostly 92.2 µM), for the others: top-dose activity change, positive = activation, usual class: activators; also: % of control where 0% means no effect; nearly all actives have a fitted effect of over 45% in size
#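 H1299 (p53-null), stable ts p53-A138V + BP100-Luc; 1000 cells/well, Opti-MEM/10% FBS; cpd 4 pt, 1:5; 24 h, 37 deg C, 5% CO2; detection reagent 10 min RT; luminescence.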
# NPC1 promoter act: qHTS Assay for NPC1 Promoter Activators; Huh7 NPC1 promoter luciferase reporter, 24 h; Potency, µM (highest dose often 9.22 µM), inactives show at the top dose activation, most hits filed as activators; 2.4% of 320,000 active; AID 485313, 2010; also: % of control where 0% means no effect; nearly all actives have a fitted effect of over 60% in size
#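 Huh7 cells stably carrying NPC1 promoter–luciferase, plated in Opti-MEM with 10% FBS for 2 h, were exposed to compound in DMSO for 24 h at 37 °C; luciferase reagent was added for 10 min and luminescence read.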
# Rab9 prom act: qHTS Assay for Rab9 Promoter Activators; Huh7 Rab9 promoter-luciferase reporter, luminescence, 24 h; Potency, µM (series often up to 9.22 µM), for the others: at the top dose activation, negative = inhibition, most hits filed as activators; 2.8% of 320,000 active; also: % of control where 0% means no effect; nearly all actives have a fitted effect of over 60% in size
#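 Measured in stably transfected Huh7 cells bearing a Rab9 promoter–luciferase construct: 24 h compound treatment at 37 °C, followed by luminescence detection.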
# An asterisk follows results filed as active; ? = inconclusive; . = no result given; [ ] = another dose, or the depositor's remark. Calls follow the shape of the dose curve; as a rule, active = well fitted curve in the direction sought with a large enough effect; inconclusive = small, poorly fitted or top-dose-only effect, or another doubt; inactive = no such curve, though single readings can be large; an effect the other way counts as inactive or inconclusive. Potency is read from the fitted curve at half-maximal effect.
SMILES,FLuc modulator,ELG1 genotoxic,SMN2 splice enh,p53 reactivator,NPC1 promoter act,Rab9 prom act
Cc1cccc(N=Nc2c(N)n[nH]c2N)c1,?,13%,.,11%,13%,22%
Cc1ccc(C(=O)c2coc3ccc(O)c(Cl)c23)cc1,19µM*,?,-1%,?,16%,-2%
Cc1ccc(-c2nc3ncccc3o2)cc1N,15µM*,?,.,.,4µM*,3.5µM*
CCOc1ccc(N/C(C)=C/C(=O)c2ccc(C)o2)cc1,6µM*,?,-7%,?,?,?
Cc1nn(-c2ccccc2)c(N)c1N=Nc1ccccc1,6.7µM*,?,13µM*,?,2.8µM*,2µM*
CC(=O)c1cccc(NC(=O)Nc2sc3nc4n(c(=O)c3c2C)CCC(C)CC4)c1 (stereo not drawn),-7%,.,-4%,.,.,.
COC(=O)c1ccc(NC(=O)C(=O)N2CCN(C(=S)Nc3cccc(OC)c3)CC2)cc1,-7%,-3%,-25%,-11%,-1%,-6%
Cc1cccc2c1OCC/C2=N\NC(=O)COc1ccccc1,19µM*,?,9%,6%,?,?
CCOC(=O)C1CCN(c2ccc(Cl)nn2)CC1,-4%,6%,-47%,0%,-2%,0%
Cc1ccc(-c2csc(=Nc3ccccc3)n2Cc2ccc3c(c2)OCO3)cc1,-44%,.,?,.,.,.
Cc1ccc(-c2nc(SCC(=O)Nc3cc(S(=O)(=O)N4CCCCC4)ccc3Cl)n[nH]2)cc1,15µM*,0%,5%[1.84 µM],20%,-5%,-7%
COc1cc(OC)c(OC)cc1/C=C1/Cc2ccccc2C1=O,5%,3%,.,-2%,-9%,-4%[1.84 µM]
O=C(O)CCCCCNC(=O)C(=O)C1C(=O)Nc2ccccc21 (stereo not drawn),-2%,0%,.,?,1%,-1%
Cc1ccc(NC(=O)c2ccc3c(c2)OCO3)cc1Cl,2.7µM*,?,.,19%,0.56µM*,0.79µM*
COc1cccc(CNC(=O)Nc2cc(C(=O)NCc3cccc(F)c3)ccc2N2CCCC2)c1,-6%,.,.,.,.,.
CC(C)C(=O)Nc1sc2c(c1C#N)CCCCC2,?,9%,12%,18%,21%,17%
O=C1N/C(=C\c2ccc(O)cc2)C(O)=C1C=NCc1ccccc1,12µM*,13%,-21%,6%,-14%,-7%
Cc1ccc(/C=C/C(=O)NCc2cccs2)cc1,11µM*,?,11µM*,?,25%,6%
O=C(CSc1nnc(-c2ccncc2)o1)Nc1cccc(F)c1,2%,18%,.,22%,21%,24%
COc1ccc([N+](=O)[O-])cc1/C=N/NC(=O)c1nonc1N,-1%,-2%,0%,-1%,-6%,2%
CCN1C(=O)C2(C(C#N)=C(N)Oc3n[nH]c(-c4ccc(Cl)cc4)c32)c2ccccc21 (stereo not drawn),-1%,-1%,10%,-4%,-2%,-9%
COc1ccc(NC(=O)Nc2nnc(SCC(=O)Nc3cccc(C)c3C)s2)cc1,0.6µM*,.,.,.,.,.
Cc1ccc(CN2CCN(CC(=O)N/N=C/c3ccccc3F)CC2)cc1,1.7µM*,?,.,8%,6%,?
Cc1ccc(-c2nn(-c3ccccc3)cc2/C=N/n2c(-c3cccs3)n[nH]c2=S)cc1,?,-4%,.,11%,0%,-4%
O=C(Nc1ccccc1)OCCNC(=O)c1cccc(Cl)c1,21µM*,15%,-21%,1%,6%,-3%

# Bioassay records: PubChem, National Center for Advancing Translational Sciences (NCATS)
